Compound activity deposited in PubChem by University of Kansas High Throughput Screening Laboratory.
Many of the other results were omitted from the sample, so hits are more common in it than they were.
mHTT CaM bind = inhibitors of human mutant huntingtin-calmodulin interaction. P42858. actives 3.6% (n = 190,000). AlphaScreen His-mHTT/GST-CaM binding, luminescence. AID 1671202. inhibition, % at 15 µM;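 further: 0% = both proteins with DMSO and 100% = one protein alone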
Pf apPOL inh = Pf-apPOL DNA polymerase inhibition; Recombinant Pf-apPOL, molecular beacon fluorescence, 1.5 h; inhibition, % at 10 µM; actives 0.25% (n = 210,000)
An asterisk follows results filed as active. No stated cut-off is given here; in the data, active means inhibition above about 50%; inactive means the rest.

`COc1ccc(C2=NN(C(=O)CN3CCOCC3)C(c3ccc(F)cc3)C2)cc1` (stereo unspecified) gave mHTT CaM bind 40.4 and Pf apPOL inh -3.7.
`CCCNC(=O)c1cn2c(n1)CCC(c1cccc(C)c1)C2` (stereo unspecified) gave mHTT CaM bind 2.1 and Pf apPOL inh -1.1.
For Cc1cccc(CNC(=O)c2nn(C)c3c2CN(C(=O)c2cccc(C)c2)CC3)c1 the results were mHTT CaM bind 74.3* and Pf apPOL inh -6.6.
`Cc1ccc(C2NC(C(=O)O)CS2)cc1[N+](=O)[O-]` (stereo unspecified) gave mHTT CaM bind -3.0 and Pf apPOL inh -5.2.
For COc1ccccc1NC1OC(=O)c2ccccc21 (stereo unspecified) the results were mHTT CaM bind -1.0 and Pf apPOL inh -3.1.
CCN1c2cc(C)ccc2-n2cccc2C12CCN(C(=O)Nc1cc(F)ccc1F)CC2 was read as mHTT CaM bind 51.3* and Pf apPOL inh 0.7.
For Cc1ccc(N=Cc2cc(C)c(C)cc2O)c(O)c1 the results were mHTT CaM bind 53.0* and Pf apPOL inh 8.1.
CC(=O)Nc1ccc(S[C@@H](CCN2CC[C@H](C(C)(C)C)CCC2=O)c2ccccc2)cc1 was read as mHTT CaM bind 60.7* and Pf apPOL inh -1.0.
Screening COc1ccccc1CN1CCc2nc(N3CCN(c4ccccc4)CC3)ncc2C1 returned mHTT CaM bind 24.0 and Pf apPOL inh 1.5.
For CCOc1cc(C2C=C(c3cccc(C)c3)Nc3ncnn32)ccc1OC(F)F (stereo unspecified) the results were mHTT CaM bind -2.0 and Pf apPOL inh -7.0.
Screening O=C(Nc1nc2c(s1)CN(C(=O)c1cnn(-c3ccccc3)n1)CC2)c1ccco1 returned mHTT CaM bind 52.7* and Pf apPOL inh 6.1.
Screening CC(=O)N1CCN(c2nc3c(s2)CC(C(=O)NCc2cc(F)ccc2F)CC3)CC1 (stereo unspecified) returned mHTT CaM bind 8.2 and Pf apPOL inh 0.1.
Screening C=CCN(CC=C)S(=O)(=O)c1ccc(C(=O)N=c2sc3cccc(OC)c3n2C)cc1 returned mHTT CaM bind -9.0 and Pf apPOL inh 10.2.
Cc1ccc(NC(=O)c2cc(S(=O)(=O)NCCc3ccc(Cl)cc3)ccc2F)cc1F was read as mHTT CaM bind 9.0 and Pf apPOL inh -4.1.
Screening Cn1nc(C(=O)NCc2ccccc2)c2c1CCN(C(=O)C1CCCCC1)C2 returned mHTT CaM bind 84.9* and Pf apPOL inh -9.4.
Screening O=C1Nc2ccccc2OC1C(=O)N1CCN(c2cccc(Cl)c2)CC1 (stereo unspecified) returned mHTT CaM bind 1.6 and Pf apPOL inh -2.3.
For O=C(Nc1ccccc1)Nc1ccc(F)c(Cl)c1 the results were mHTT CaM bind -5.6 and Pf apPOL inh -1.6.
Screening CC(C)n1c(C2CCN(S(=O)(=O)c3ccc4c(c3)CCC4)C2)nc2ccncc21 (stereo unspecified) returned mHTT CaM bind 10.2 and Pf apPOL inh 1.8.
`CC1=C(C(=O)Nc2cccc(C(F)(F)F)c2)C2(CCCCC2)OC1=O` gave mHTT CaM bind 13.8 and Pf apPOL inh -1.4.
`COc1ccccc1C1N(c2ccc(Cl)c(Cl)c2)C(=O)C2CCCN21` (stereo unspecified) gave mHTT CaM bind 100.1* and Pf apPOL inh 0.2.
Screening CCN1c2cc(C)ccc2-n2cccc2C12CCN(C(=O)Nc1ccc(F)cc1F)CC2 returned mHTT CaM bind 51.6* and Pf apPOL inh -5.9.
`Cc1cc2c(=O)n(CC(=O)Nc3c(C)cccc3C)ccc2s1` gave mHTT CaM bind 6.4 and Pf apPOL inh -4.1.
For O=C1Nc2ccc(Br)cc2/C1=C/c1ccccc1Cl the results were mHTT CaM bind 11.0 and Pf apPOL inh -1.7.
Screening Cc1cccc(CN2CCc3c(cc(C(=O)NCc4ccco4)n3C)C2)c1 returned mHTT CaM bind 56.9* and Pf apPOL inh -4.2.
Screening CN(C)CCCN(C(=O)C1=COCCO1)c1nc2ccc(Br)cc2s1 returned mHTT CaM bind 22.6 and Pf apPOL inh -15.7.
Screening O=C1NC(=Nc2ccccc2Cl)S/C1=C/c1cccc([N+](=O)[O-])c1 returned mHTT CaM bind 88.0* and Pf apPOL inh -1.6.
Screening CN(C)c1cccc(C(=O)N2CCC(CCOc3ccc(F)cc3)CC2)c1 returned mHTT CaM bind 93.4* and Pf apPOL inh -1.5.
COc1ccc(Nc2c(C(=O)N3CCCC(C)C3)cnc3nc(C)ccc23)cc1 (stereo unspecified) was read as mHTT CaM bind 1.4 and Pf apPOL inh 0.5.
For CC(=O)NC(c1ccco1)c1cc([N+](=O)[O-])c2cccnc2c1O (stereo unspecified) the results were mHTT CaM bind 100.0* and Pf apPOL inh -5.3.
Screening CN1C(=O)CCC2(CN(C)S(=O)(=O)c3ccc(F)cc3)CCCC12 (stereo unspecified) returned mHTT CaM bind -17.7 and Pf apPOL inh -2.4.
Cc1oc2c(C)c3oc(=O)c(C)c(C)c3cc2c1C was read as mHTT CaM bind -6.0 and Pf apPOL inh -4.0.
Screening Cc1oc(C2CCN(S(=O)(=O)Cc3cccc(F)c3)CC2)nc1C(=O)N1CCCCC1 returned mHTT CaM bind 14.2 and Pf apPOL inh -7.1.
COc1ccc(C2(c3ccc(OC)cc3)C(=O)N(C)N(C)c3ccccc32)cc1 was read as mHTT CaM bind 34.0 and Pf apPOL inh -5.0.
Cn1ccnc1S(=O)(=O)C(C#N)=Cc1ccccc1Cl was read as Pf apPOL inh -4.4.
Screening Cc1nc(C(=O)Nc2nnc(-c3ccccc3)s2)cc2c1[nH]c1ccccc12 returned mHTT CaM bind 1.2 and Pf apPOL inh -4.4.
For O=[N+]([O-])c1ccc(Cc2noc(COc3ccc(Cl)cc3)n2)cc1 the results were mHTT CaM bind -6.5 and Pf apPOL inh 0.0.
Screening CCc1nc(SCC(=O)Nc2cccc(C)c2)n[nH]1 returned mHTT CaM bind -1.2 and Pf apPOL inh -3.5.
`COc1nc(-c2ccccc2)c2cc(Br)ccc2n1` gave mHTT CaM bind -8.0 and Pf apPOL inh -3.4.
For Cc1ccc(C2CCCN2C(=O)Cc2ccc(F)cc2)cc1 (stereo unspecified) the results were mHTT CaM bind 10.8 and Pf apPOL inh -4.8.
For CCC(=O)Nc1nc(C)c(-c2csc(Nc3ccc(N(C)C)cc3)n2)s1 the results were mHTT CaM bind 93.2* and Pf apPOL inh 2.4.
For C[C@H]1[C@@H](c2ccccc2)Oc2c(Cl)cccc2S(=O)(=O)N1Cc1cccc(Cl)c1 the results were mHTT CaM bind 59.3* and Pf apPOL inh -3.3.
c1ccc(N2CCN(c3ccccc3)C2c2cccnc2)cc1 was read as mHTT CaM bind 58.0* and Pf apPOL inh -3.3.
Screening COc1ccc(N2CCN(C(=O)C3CCCN(c4nnc5ccccn45)C3)CC2)cc1 (stereo unspecified) returned mHTT CaM bind 12.4 and Pf apPOL inh -6.7.
Screening O=C1c2ccc(-c3nc4ccccc4o3)cc2C(=O)N1c1ccc([N+](=O)[O-])cc1 returned mHTT CaM bind 8.0 and Pf apPOL inh -2.9.
Screening NC(N)=Nc1nc(-c2ccccc2)c2ccccc2n1 returned mHTT CaM bind 73.3* and Pf apPOL inh -2.0.
Screening COc1ccc(-c2ccc(N3C(c4ccsc4)=Cc4ccc(F)cc4C3c3c[nH]c4ccccc34)cc2)cc1 (stereo unspecified) returned mHTT CaM bind 82.4* and Pf apPOL inh -4.2.
`O=C(c1ccccc1)c1cc(Cl)cc2c1NC(C(=O)O)C1CC=CC21` (stereo unspecified) gave mHTT CaM bind 5.7 and Pf apPOL inh -1.1.
`O=C(Cc1cccc2ccccc12)Nc1cc(-c2ccccn2)no1` gave mHTT CaM bind -14.9 and Pf apPOL inh 2.2.
